# In PubChem BioAssay (NCI):
# Compounds without any hit were thinned out: in the full panel of roughly 83,000, 20% have a hit.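 Method: cells in 96-well plates; compound added at one concentration; 48 h incubation; percent growth measured; values under 10 scored active.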 Values without a mark were called inactive. Calls of active or inactive are those of the source.
# System: HL-60(TB) leukemia
# Assay: NCI-60 one-dose screen, 48 h (100 = growth as untreated, 0 = no growth, -100 = all killed)
# Settings: 10 µM unless noted
row,Compound,growth
1,O=C1COCCN1c1ccc(NCc2cn(C(=O)c3ccc(Cl)cc3)c3ccccc23)cc1,90.6%
2,CCN(Cc1cccc(S(=O)(=O)[O-])c1)c1ccc(C(=C2C=CC(=[N+](CC)Cc3cccc(S(=O)(=O)O)c3)C=C2)c2ccccc2S(=O)(=O)O)cc1,104%
3,COc1ccc(/C(=N\N)C(=O)c2ccccc2)cc1 (tested in a mixture with another compound),77.8%
4,CN(C)c1ccc(/C=C/c2c(F)cccc2F)cc1,98.8%
5,CC(=O)/C(Br)=C/c1ccc(Br)o1,-18.8% (active)
6,CC1CCC(C(C)(C)[N+](C)(C)C)CC1 (stereo unspecified),104%
